Source: PubChem BioAssay
Unmarked numbers belong to inactive results. For some of these results: Results with a measured potency or affinity are listed apart. The source made the active and inactive calls. Unless noted, how the calls were made is not given here.

Legend:
[1] = antimalarial activity against Dd2 strain (AID 2302;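 active means growth inhibition above 50% at the single 2 µM test dose, taken to imply half-maximal potency below 2 µM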;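 further: 0% = DMSO untreated growth and 100% = chloroquine plus artemisinin killed control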); conditions: P. falciparum Dd2 in RBCs, LDH growth readout, 72 h; at 2 µM; hits give high values
[2] = human hepatoma cell viability loss – ATP luminescence, cytotoxicity control for P. falciparum antimalarial project, primary screen (AID 2303;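 active means inhibition above 50%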;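 further: 0% = DMSO wells and 100% = digitonin-killed cells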); conditions: HepG2 viability, 24-48 h, at 10 µM, hits give high values
[3] = target: L-lactate dehydrogenase (Plasmodium falciparum (isolate CDC / Honduras)) (UniProt Q27743); assay: PfLDH activity inhibition – cell lysate, 3D7 strain, counter-screen for P. falciparum growth inhibition project (AID 2304);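 further: 0% = vehicle and 100% = reference inhibitor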; conditions: P. falciparum 3D7 crude extract, LDH APAD/NBT absorbance; at 2 µM; hits give high values
Sequence of L-lactate dehydrogenase (Plasmodium falciparum (isolate CDC / Honduras)) (Q27743 whole entry, looked up): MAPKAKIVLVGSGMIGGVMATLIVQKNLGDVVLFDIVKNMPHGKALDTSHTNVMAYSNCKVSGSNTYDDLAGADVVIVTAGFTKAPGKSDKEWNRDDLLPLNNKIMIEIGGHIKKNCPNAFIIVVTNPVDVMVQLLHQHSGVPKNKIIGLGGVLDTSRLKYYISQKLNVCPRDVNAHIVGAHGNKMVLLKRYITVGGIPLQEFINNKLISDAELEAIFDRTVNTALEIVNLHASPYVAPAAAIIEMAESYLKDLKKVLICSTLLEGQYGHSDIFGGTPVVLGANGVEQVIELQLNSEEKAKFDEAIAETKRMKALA

[4] = inhibition of 3D7 malaria parasite growth – strain 3D7 (AID 2306);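 further: 0% = DMSO wells and 100% = chloroquine plus artemisinin control wells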; conditions: P. falciparum 3D7 erythrocytic growth, LDH absorbance, 72 h; at 2 µM; hits give high values
[5] = target: Calcium-dependent protein kinase 1 (Plasmodium falciparum (isolate 3D7)) (UniProt P62344); assay: PfCDPK1 kinase inhibitors, biochemical, TCAMS library (AID 1159585; cut-off not given, nearly all actives have IC50 up to about 0.98 µM;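 further: inhibitors leave more ATP so luminescence rises with inhibition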); conditions: recombinant PfCDPK1, Kinase-Glo ATP depletion luminescence
Sequence of Calcium-dependent protein kinase 1 (Plasmodium falciparum (isolate 3D7)) (P62344 whole entry, looked up): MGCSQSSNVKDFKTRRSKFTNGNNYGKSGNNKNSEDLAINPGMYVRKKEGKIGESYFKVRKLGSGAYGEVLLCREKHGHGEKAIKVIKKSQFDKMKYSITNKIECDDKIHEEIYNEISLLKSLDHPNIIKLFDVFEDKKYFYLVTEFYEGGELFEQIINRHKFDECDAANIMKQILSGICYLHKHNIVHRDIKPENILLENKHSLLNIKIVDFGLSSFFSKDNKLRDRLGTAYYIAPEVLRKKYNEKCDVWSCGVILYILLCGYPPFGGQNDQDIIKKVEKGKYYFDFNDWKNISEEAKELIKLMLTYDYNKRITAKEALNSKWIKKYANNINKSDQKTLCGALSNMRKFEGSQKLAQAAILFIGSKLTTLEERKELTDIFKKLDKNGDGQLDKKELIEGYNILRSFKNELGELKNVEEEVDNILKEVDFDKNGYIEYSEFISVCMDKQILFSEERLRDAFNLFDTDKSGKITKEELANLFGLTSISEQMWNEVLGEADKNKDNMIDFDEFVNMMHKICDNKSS

[6] = target: Plasmodium falciparum protein kinase 6 (PK6, PF3D7_1337100) (UniProt Q8IDW1); assay: PfPK6 kinase inhibitors, biochemical, TCAMS library (AID 1159586); conditions: recombinant PfPK6, Kinase-Glo ATP depletion luminescence
Sequence of Plasmodium falciparum protein kinase 6 (PK6, PF3D7_1337100) (Q8IDW1 1-305): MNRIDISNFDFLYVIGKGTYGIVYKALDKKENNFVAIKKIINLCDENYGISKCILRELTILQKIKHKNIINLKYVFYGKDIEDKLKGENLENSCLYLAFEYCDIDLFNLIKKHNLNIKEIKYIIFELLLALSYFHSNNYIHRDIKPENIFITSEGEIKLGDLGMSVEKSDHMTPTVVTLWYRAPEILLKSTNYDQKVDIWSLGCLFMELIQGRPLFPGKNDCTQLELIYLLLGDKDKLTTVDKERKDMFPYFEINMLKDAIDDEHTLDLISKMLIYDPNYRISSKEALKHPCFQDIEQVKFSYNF

[7] = target: Protein kinase 7 (PK7), Plasmodium falciparum 3D7 (PF3D7_0213400) (UniProt Q7YTF7); assay: inhibition of Plasmodium PK7 catalytic activity – biochemical, TCAMS antimalarial set, Kinase-Glo luminescence (AID 1159587); conditions: recombinant PfPK7, Kinase-Glo ATP depletion luminescence
Sequence of Protein kinase 7 (PK7), Plasmodium falciparum 3D7 (PF3D7_0213400) (Q7YTF7 1-343): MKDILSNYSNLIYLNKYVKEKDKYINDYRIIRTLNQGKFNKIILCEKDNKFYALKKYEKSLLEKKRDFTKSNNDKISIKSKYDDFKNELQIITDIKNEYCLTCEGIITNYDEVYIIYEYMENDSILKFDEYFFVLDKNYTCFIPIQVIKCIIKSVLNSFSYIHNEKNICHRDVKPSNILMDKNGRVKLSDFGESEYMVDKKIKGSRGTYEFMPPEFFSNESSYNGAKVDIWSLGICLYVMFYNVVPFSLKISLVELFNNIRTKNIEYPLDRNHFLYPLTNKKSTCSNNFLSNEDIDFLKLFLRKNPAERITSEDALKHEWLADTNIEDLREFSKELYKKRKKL

[8] = target: Calcium-dependent protein kinase 4 (Plasmodium falciparum (isolate 3D7)) (UniProt Q8IBS5); assay: PfCDPK4 kinase inhibitors, biochemical, TCAMS library (AID 1159588; cut-off not given, nearly all actives have IC50 up to about 0.91 µM); conditions: recombinant PfCDPK4, Kinase-Glo ATP depletion luminescence
Sequence of Calcium-dependent protein kinase 4 (Plasmodium falciparum (isolate 3D7)) (Q8IBS5 whole entry, looked up): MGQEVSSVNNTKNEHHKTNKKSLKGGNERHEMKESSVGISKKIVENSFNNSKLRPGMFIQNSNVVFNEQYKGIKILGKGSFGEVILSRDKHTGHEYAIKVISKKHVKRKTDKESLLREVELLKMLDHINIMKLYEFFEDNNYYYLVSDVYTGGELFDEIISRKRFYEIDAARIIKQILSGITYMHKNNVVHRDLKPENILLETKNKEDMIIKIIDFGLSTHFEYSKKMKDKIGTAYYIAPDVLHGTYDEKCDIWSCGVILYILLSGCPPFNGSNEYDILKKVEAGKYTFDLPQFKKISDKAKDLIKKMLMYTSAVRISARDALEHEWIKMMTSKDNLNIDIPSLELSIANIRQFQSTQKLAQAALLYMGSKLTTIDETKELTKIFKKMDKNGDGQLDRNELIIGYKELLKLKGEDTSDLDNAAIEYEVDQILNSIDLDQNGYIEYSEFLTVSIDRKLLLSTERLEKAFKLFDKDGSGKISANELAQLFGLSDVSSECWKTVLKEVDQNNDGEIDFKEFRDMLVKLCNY

Cc1cc(C(F)(F)F)nn1-c1ccc(NC(=O)c2ccco2)cc1
growth inhibition [1]: 93% (active)
inhibition [2]: 14%
inhibition [3]: -3%
growth inhibition [4]: 94% (active)
outcome [5]: inactive
outcome [6]: inactive
outcome [7]: inactive
outcome [8]: inactive

CCn1cc(C=C2Oc3c(ccc(O)c3CN3CCCCC3)C2=O)c2ccccc21
growth inhibition [1]: 99% (active)
inhibition [2]: -9%
inhibition [3]: -3%
growth inhibition [4]: 101% (active)
outcome [5]: inactive
outcome [6]: inactive
outcome [7]: inactive
outcome [8]: inactive

CCOC(=O)c1ccc(NC(=O)N[C@@H](Cc2ccccc2)C(=O)NC2CCN(Cc3ccc(O)c(OC)c3)C2)cc1 (stereo not given in full)
growth inhibition [1]: 0%
inhibition [2]: -1%
inhibition [3]: -2%
growth inhibition [4]: 88% (active)
outcome [5]: inactive
outcome [6]: inactive
outcome [7]: inactive
outcome [8]: inactive

O=C(Nc1cccc(-c2ccc(-c3nc4ccc(C(F)(F)F)cc4[nH]3)cc2)c1)c1cnc[nH]1
growth inhibition [1]: 21%
inhibition [2]: 16%
inhibition [3]: -3%
growth inhibition [4]: 91% (active)
outcome [5]: inactive
outcome [6]: inactive
outcome [7]: inactive
outcome [8]: inactive

Cc1ccccc1CN1CCCN(Cc2ccc(C(=O)Nc3ccc(C(C)(C)C)cc3)cc2)CC1
growth inhibition [1]: 5%
inhibition [2]: 52% (active)
inhibition [3]: -1%
growth inhibition [4]: 89% (active)
outcome [5]: inactive
outcome [6]: inactive
outcome [7]: inactive
outcome [8]: inactive

Cc1sc(CNCCCNc2cc(=O)c3ccccc3[nH]2)cc1Br
growth inhibition [1]: 83% (active)
inhibition [2]: 12%
inhibition [3]: -3%
growth inhibition [4]: 100% (active)
outcome [5]: inactive
outcome [6]: inactive
outcome [7]: inactive
outcome [8]: inactive

CCCCC(NCC)c1ccc(OCCOc2ccc(C(CCCC)NCC)cc2)cc1 (stereo not given)
growth inhibition [1]: 99% (active)
inhibition [2]: 100% (active)
inhibition [3]: 3%
growth inhibition [4]: 101% (active)
outcome [5]: inactive
outcome [6]: inactive
outcome [7]: inactive
outcome [8]: inactive

COc1ccc(Cc2nc3c(n2C(C)=O)SC(c2ccc(Cl)c(Cl)c2)=NN3C(C)=O)cc1
growth inhibition [1]: 22%
inhibition [2]: -2%
inhibition [3]: -6%
growth inhibition [4]: 94% (active)
outcome [5]: inactive
outcome [6]: inactive
outcome [7]: inactive
outcome [8]: inactive

CCOc1c(N2CCN(CCCCNC(=O)c3ccc(NC(=O)c4ccc(Cl)cc4)cc3)CC2)ccc2ccccc12
growth inhibition [1]: 45%
inhibition [2]: 18%
inhibition [3]: 0%
growth inhibition [4]: 100% (active)
outcome [5]: inactive
outcome [6]: inactive
outcome [7]: inactive
outcome [8]: inactive

COc1ccc(CNCc2cccc(-c3cccc(-c4nc5ccc(F)cc5[nH]4)c3)c2)cc1
growth inhibition [1]: 55% (active)
inhibition [2]: 18%
inhibition [3]: 5%
growth inhibition [4]: 100% (active)
outcome [5]: inactive
outcome [6]: inactive
outcome [7]: inactive
outcome [8]: inactive

O=C(c1cc(-c2cccs2)[nH]n1)N1CCN(S(=O)(=O)c2ccc(Br)cc2)CC1
growth inhibition [1]: 95% (active)
inhibition [2]: -6%
inhibition [3]: 3%
growth inhibition [4]: 93% (active)
outcome [5]: inactive
outcome [6]: inactive
outcome [7]: inactive
outcome [8]: inactive

COc1cccc(CN2CCN(C(c3ccccc3)c3ccccc3)CC2)c1O
growth inhibition [1]: 98% (active)
inhibition [2]: 6%
inhibition [3]: 2%
growth inhibition [4]: 99% (active)
outcome [5]: inactive
outcome [6]: inactive
outcome [7]: inactive
outcome [8]: inactive

O=C(Nc1cccc(-c2ccc(-c3nc4ccc(C(F)(F)F)cc4[nH]3)cc2)c1)c1ccoc1
growth inhibition [1]: 42%
inhibition [2]: 76% (active)
inhibition [3]: -4%
growth inhibition [4]: 98% (active)
outcome [5]: inactive
outcome [6]: inactive
outcome [7]: inactive
outcome [8]: inactive

CCCCCCCN(Cc1ccc(OC(C)(C)C(=O)OCC)cc1)C(=O)Nc1ccccc1OCC
growth inhibition [1]: 94% (active)
inhibition [2]: -5%
inhibition [3]: -3%
growth inhibition [4]: 93% (active)
outcome [5]: inactive
outcome [6]: inactive
outcome [7]: inactive
outcome [8]: inactive

CCCCCCCc1c2c(C)c(C(=O)OCC)nc-2cc2n1CC(C)=C2C
growth inhibition [1]: 10%
inhibition [2]: 11%
inhibition [3]: 1%
growth inhibition [4]: 89% (active)
outcome [5]: inactive
outcome [6]: inactive
outcome [7]: inactive
outcome [8]: inactive

CC(=O)Oc1ccc(C(=O)Oc2ccccc2C#CC#N)cc1OC(C)=O
growth inhibition [1]: 61% (active)
inhibition [2]: 23%
inhibition [3]: -1%
growth inhibition [4]: 93% (active)
outcome [5]: inactive
outcome [6]: inactive
outcome [7]: inactive
outcome [8]: inactive

CSC1=NC2(CC(c3cccc(C)c3)c3cc(Cl)c(O)cc3O2)CC(C)(C)N1 (stereo not given)
growth inhibition [1]: 73% (active)
inhibition [2]: 0%
inhibition [3]: 4%
growth inhibition [4]: 100% (active)
outcome [5]: inactive
outcome [6]: inactive
outcome [7]: inactive
outcome [8]: inactive

c1cc(-c2ccc(CN3CCCCC3)cc2)cc(-c2nc3ccccc3[nH]2)c1
growth inhibition [1]: 79% (active)
inhibition [2]: 39%
inhibition [3]: 5%
growth inhibition [4]: 101% (active)
outcome [5]: inactive
outcome [6]: inactive
outcome [7]: inactive
outcome [8]: inactive

Cc1ccc(-c2nnc3c4ccccc4c(C)nn23)cc1S(=O)(=O)N1CCN(CCO)CC1
growth inhibition [1]: 62% (active)
inhibition [2]: 16%
inhibition [3]: -4%
growth inhibition [4]: 85% (active)
outcome [5]: inactive
outcome [6]: inactive
outcome [7]: inactive
outcome [8]: inactive

CCc1ccc(CN2CCC(CNC(=O)c3cc(-c4ccccc4F)cs3)C2)cc1 (stereo not given)
growth inhibition [1]: 3%
inhibition [2]: 29%
inhibition [3]: -2%
growth inhibition [4]: 100% (active)
outcome [5]: inactive
outcome [6]: inactive
outcome [7]: inactive
outcome [8]: inactive
